# From PubChem BioAssay (NCATS)
# Values without a mark were called inactive. Records with an inconclusive call do not appear. A call without a number means that no potency is given here. Activity calls are given as the source filed them. The call rests on the fitted dose curve; in most records, active means well fitted curve in the direction sought with a large enough effect; inconclusive means small, poorly fitted or top-dose-only effect, or another doubt; inactive means no such curve, though single readings can be large; an effect the other way counts as inactive or inconclusive.
# Legend:
# [1] = biological target: Rap guanine nucleotide exchange factor 3 (Homo sapiens) (UniProt O95398); experiment: Confirmatory qHTS for antagonist of cAMP-regulated guanine nucleotide exchange factor 3 (EPAC1) (AID 1645880); further: nearly all actives have a fitted effect of over 55% in size; further: potency means the concentration at half of the fitted maximal effect
# Procedure, shortened: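 Nucleotide exchange uses 100 nM EPAC1, 250 nM RAP1B-BODIPY-GDP and 50 uM GDP, with compounds in a concentration-titration series. After 5 min at room temperature, fluorescence (480 nm ex/540 nm em) is read every 5 min for 30 min. Data are normalized to control ATA and DMSO.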
# [2] = biological target: Rap guanine nucleotide exchange factor 3 (Homo sapiens) (UniProt O95398); experiment: Confirmatory qHTS for agonist of cAMP-regulated guanine nucleotide exchange factor 3 (EPAC1) (AID 1645881);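 further: EPAC1 catalysed release of BODIPY-GDP from Rap1B seen as fluorescence loss; nearly all actives have a fitted effect of over 75% in size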
# [3] = biological target: Rap guanine nucleotide exchange factor 4 (Homo sapiens) (UniProt Q8WZA2); experiment: Confirmatory qHTS for antagonist of cAMP-regulated guanine nucleotide exchange factor 4 (EPAC2) (AID 1645885); further: nearly all actives have a fitted effect of over 25% in size
# [4] = biological target: Rap guanine nucleotide exchange factor 3 (Homo sapiens) (UniProt O95398); experiment: Counterscreen qHTS for antagonist of cAMP-regulated guanine nucleotide exchange factor 3 (EPAC1) (AID 1645888);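 further: fluorescence loss as bound BODIPY-GDP is released from Rap1B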
# Procedure, shortened: (§1)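 Measured: fluorescence of BODIPY-GDP bound to Rap1B, which falls as exchange proceeds. Conditions include 50 uM competing GDP, 5 and 30 min reads, and a later cAMP challenge for antagonist detection.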
# [5] = biological target: Cytochrome P450 3A4 (Homo sapiens) (UniProt P08684); experiment: qHTS Assay for Inhibitors and Substrates of Cytochrome P450 3A4 (AID 884); further: potency means the concentration at half of the fitted maximal effect; nearly all actives have a fitted effect of over 50% in size
# Procedure, shortened: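 20 nM human CYP3A4 with 25 uM Luciferin-PPXE (at KM) in 200 mM KPO4, preincubated 10 min with compound; NADPH regeneration started a 60 min RT reaction. Luciferin detected by luminescence, normalized to 57 uM ketoconazole as full inhibition.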
# [6] = biological target: Cytochrome P450 3A4 (Homo sapiens) (UniProt P08684); experiment: qHTS Assay for Activators of Cytochrome P450 3A4 (AID 885); further: nearly all actives have a fitted effect of over 65% in size
# Procedure, shortened: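 Signal was normalized against complete inhibition by 57 uM ketoconazole. The reaction used 20nM CYP3A4 with 25uM Luciferin-PPXE, 10-min compound preincubation and a 60-min NADPH-supported step at RT.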
# [7] = Confirmation and Secondary Assay for Modulators of Hemoglobin Beta Chain Splicing at IVS2 654 locus (AID 910)
# Procedure, shortened: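 HeLa cells stably carrying EGFP interrupted by mutant beta-globin IVS2-654 intron (CMV-driven) were treated with compound for 2 days at 37C; corrected splicing was scored as total peak GFP intensity per well (488 nm excitation, 500-520 nm emission).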
# [8] = Confirmation and Secondary Assay for Modulators of Hemoglobin Beta Chain Splicing at IVS2 705 locus (AID 930);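 further: HeLa cells stably expressing the EGFP-705 splicing reporter; GFP fluorescence per well restored by corrected splicing of the IVS2-705 intron in EGFP; series mostly up to about 46 µM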
# Procedure, shortened: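 HeLa cells stably carrying EGFP interrupted by mutant beta-globin intron 2 (IVS2-705) treated 2 days at 37C with compound; 500 nM antisense PNA as control. Correct splicing read as total peak GFP intensity per well by laser-scanning cytometry.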
# [9] = biological target: Rap guanine nucleotide exchange factor 4 (Homo sapiens) (UniProt Q8WZA2); experiment: Confirmatory qHTS for agonist of cAMP-regulated guanine nucleotide exchange factor 4 (EPAC2) (AID 1645884);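 further: nucleotide exchange releases bodipy-GDP from Rap1 and this lowers its fluorescence; nearly all actives have a fitted effect of over 65% in size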; further: potency means the concentration at half of the fitted maximal effect
# [10] = biological target: Rap guanine nucleotide exchange factor 3 (Homo sapiens) (UniProt O95398); experiment: Counterscreen qHTS for agonist of cAMP-regulated guanine nucleotide exchange factor 3 (EPAC1) (AID 1645889); further: nearly all actives have a fitted effect of over 40% in size
# Procedure, shortened: as §1
# [11] = biological target: Tumor susceptibility gene 101 protein (Homo sapiens) (UniProt Q99816); experiment: qHTS Assay for Iinhibitors of HIV-1 Budding by Blocking the Interaction of PTAP/TSG101: Hit Validation (AID 651600); further: nearly all actives have a fitted effect of over 70% in size
# Procedure, shortened: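 Fluorescence polarization binding assay: Tsg101 binding domain (10 uM final) pre-dispensed with compounds, then FITC-labeled PTAP-motif peptide (50 nM final) added; 20 min at r.t. in HEPES pH 7.5 buffer with NaCl, Tween 20, EDTA, TCEP.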
# Rap guanine nucleotide exchange factor 3 (Homo sapiens), sequence (O95398 whole entry, looked up): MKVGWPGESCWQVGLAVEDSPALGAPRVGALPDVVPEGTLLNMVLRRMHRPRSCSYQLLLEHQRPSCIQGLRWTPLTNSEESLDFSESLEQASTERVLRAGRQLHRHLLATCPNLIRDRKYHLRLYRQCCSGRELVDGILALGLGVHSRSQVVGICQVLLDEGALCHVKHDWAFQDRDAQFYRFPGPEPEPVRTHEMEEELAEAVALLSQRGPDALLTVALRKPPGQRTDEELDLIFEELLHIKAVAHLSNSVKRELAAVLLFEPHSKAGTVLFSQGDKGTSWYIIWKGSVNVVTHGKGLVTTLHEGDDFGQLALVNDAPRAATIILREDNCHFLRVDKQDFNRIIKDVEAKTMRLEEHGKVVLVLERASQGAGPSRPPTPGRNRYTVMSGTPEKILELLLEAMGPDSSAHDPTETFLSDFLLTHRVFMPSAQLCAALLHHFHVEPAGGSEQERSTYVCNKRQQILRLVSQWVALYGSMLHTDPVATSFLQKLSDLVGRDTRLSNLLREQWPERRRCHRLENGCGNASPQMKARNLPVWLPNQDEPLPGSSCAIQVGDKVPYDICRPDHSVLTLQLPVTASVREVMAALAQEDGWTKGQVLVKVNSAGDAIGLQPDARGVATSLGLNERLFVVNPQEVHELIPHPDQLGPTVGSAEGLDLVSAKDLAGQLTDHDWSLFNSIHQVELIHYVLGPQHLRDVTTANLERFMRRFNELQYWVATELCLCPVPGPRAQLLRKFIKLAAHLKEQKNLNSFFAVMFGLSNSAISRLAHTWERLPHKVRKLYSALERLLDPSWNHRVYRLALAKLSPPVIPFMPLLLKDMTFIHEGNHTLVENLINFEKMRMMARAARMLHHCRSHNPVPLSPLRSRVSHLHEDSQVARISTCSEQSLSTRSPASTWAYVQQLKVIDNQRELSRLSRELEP
# Rap guanine nucleotide exchange factor 4 (Homo sapiens), sequence (Q8WZA2 whole entry, looked up): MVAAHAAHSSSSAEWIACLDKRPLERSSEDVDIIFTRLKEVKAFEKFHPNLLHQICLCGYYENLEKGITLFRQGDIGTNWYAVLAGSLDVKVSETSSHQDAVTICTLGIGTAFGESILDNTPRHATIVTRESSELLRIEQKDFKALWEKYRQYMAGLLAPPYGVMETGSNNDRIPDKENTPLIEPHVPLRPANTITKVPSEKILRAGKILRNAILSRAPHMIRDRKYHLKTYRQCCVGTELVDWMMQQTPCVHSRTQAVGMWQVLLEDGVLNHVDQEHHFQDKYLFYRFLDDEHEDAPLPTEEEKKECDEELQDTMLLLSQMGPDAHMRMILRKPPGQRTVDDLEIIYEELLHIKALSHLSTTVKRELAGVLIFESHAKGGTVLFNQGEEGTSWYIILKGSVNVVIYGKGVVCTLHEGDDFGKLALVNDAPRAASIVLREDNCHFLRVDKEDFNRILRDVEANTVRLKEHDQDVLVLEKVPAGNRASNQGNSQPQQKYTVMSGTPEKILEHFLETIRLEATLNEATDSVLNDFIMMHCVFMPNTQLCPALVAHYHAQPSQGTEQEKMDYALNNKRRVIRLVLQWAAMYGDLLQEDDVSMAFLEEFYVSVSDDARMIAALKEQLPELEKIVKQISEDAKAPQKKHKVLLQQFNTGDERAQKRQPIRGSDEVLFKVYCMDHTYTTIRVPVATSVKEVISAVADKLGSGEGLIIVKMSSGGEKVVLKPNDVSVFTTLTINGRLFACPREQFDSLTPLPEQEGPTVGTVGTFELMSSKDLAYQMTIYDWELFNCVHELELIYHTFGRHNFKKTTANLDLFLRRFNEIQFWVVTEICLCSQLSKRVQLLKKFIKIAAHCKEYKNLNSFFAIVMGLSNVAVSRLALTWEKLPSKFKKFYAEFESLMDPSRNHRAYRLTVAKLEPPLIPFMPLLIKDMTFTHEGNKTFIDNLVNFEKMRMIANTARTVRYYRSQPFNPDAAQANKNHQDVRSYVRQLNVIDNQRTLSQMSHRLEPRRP
# Cytochrome P450 3A4 (Homo sapiens), sequence (P08684 whole entry, looked up): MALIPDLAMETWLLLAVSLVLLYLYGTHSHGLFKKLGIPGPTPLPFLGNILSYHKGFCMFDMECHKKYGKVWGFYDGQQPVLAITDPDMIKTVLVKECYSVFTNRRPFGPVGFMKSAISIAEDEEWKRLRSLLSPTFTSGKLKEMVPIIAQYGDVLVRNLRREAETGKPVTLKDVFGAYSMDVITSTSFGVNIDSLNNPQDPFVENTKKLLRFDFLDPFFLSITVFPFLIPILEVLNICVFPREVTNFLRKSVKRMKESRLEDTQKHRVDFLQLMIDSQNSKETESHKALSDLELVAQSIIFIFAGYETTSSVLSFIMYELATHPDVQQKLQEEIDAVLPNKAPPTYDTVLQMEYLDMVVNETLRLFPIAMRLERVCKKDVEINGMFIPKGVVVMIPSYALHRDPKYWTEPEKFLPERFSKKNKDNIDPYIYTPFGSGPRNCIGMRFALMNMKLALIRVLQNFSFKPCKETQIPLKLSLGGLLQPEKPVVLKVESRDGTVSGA
# Tumor susceptibility gene 101 protein (Homo sapiens), sequence (Q99816 whole entry, looked up, the tested form may be a part): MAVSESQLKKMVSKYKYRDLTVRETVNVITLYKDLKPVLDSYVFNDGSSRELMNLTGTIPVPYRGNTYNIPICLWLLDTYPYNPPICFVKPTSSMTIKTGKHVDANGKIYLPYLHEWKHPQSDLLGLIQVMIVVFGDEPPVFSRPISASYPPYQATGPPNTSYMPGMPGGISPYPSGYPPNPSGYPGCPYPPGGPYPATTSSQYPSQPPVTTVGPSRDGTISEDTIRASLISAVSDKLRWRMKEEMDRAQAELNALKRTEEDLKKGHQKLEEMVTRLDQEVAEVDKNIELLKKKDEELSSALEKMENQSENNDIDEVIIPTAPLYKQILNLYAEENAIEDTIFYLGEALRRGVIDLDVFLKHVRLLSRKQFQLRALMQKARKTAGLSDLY
structure (smiles),measurement,setting,value
COc1ccccc1-n1c(-c2cccs2)nc2ccccc2c1=O,Potency,[1],inactive
same,Potency,[2],inactive
same,Potency,[3],inactive
same,outcome,[4],inactive
CCCCCC1C(=O)O[C@H](C)[C@@H](NC(=O)c2cccc(NC=O)c2O)C(=O)OC(C)C1OC(=O)CC(C)C (stereo partly specified),Potency,[5],7.94 µM (active)
same,Potency,[6],inactive
same,Potency,[7],inactive
same,Potency,[8],inactive
same,Potency,[1],inactive
same,Potency,[2],inactive
same,Potency,[9],inactive
O=[N+]([O-])c1ccc(N2CCOCC2)c2c1no[n+]2[O-],Potency,[1],47.8 µM (active)
same,Potency,[2],inactive
same,Potency,[9],inactive
same,Potency,[10],inactive
CC(C)N1C(=O)/C(=C/C=C/c2ccco2)C(=O)N(Cc2ccco2)C1=O,Potency,[1],inactive
same,activation,[9],"13% [at 17.1 µM, percent relative to cAMP agonist control]"
same,"activity change, negative = inhibition",[3],22.6% [at 12.7 µM]
same,"activity change, negative = inhibition",[4],52.4% [at 30.8 µM]
Cn1cccc1/C=C1/C(=O)NC(=S)N(Cc2ccc(F)cc2)C1=O,Potency,[1],31.6 µM (active)
same,Potency,[2],inactive
same,activation,[9],"0.836% [at 17.1 µM, percent relative to cAMP agonist control]"
same,"activity change, negative = inhibition",[3],-22.8% [at 12.7 µM]
same,activation,[10],10.8% [at 30.8 µM]
N/C(=N\N=C/c1ccc(-c2ccc(O)c(C(=O)O)c2)o1)N[N+](=O)[O-],Potency,[1],4.78 µM (active)
same,Potency,[2],inactive
same,Potency,[9],inactive
same,outcome,[4],inactive
Cc1ccccc1OCC(=O)N1CCN(CCc2ccccn2)CC1,Potency,[1],inactive
same,Potency,[9],inactive
same,"activity change, negative = inhibition",[3],1.52% [at 12.7 µM]
same,Potency,[10],inactive
O=c1oc2ccccc2c(O)c1C(c1ccc([N+](=O)[O-])cc1)c1c(O)c2ccccc2oc1=O,Potency,[1],15.8 µM (active)
same,Potency,[2],inactive
same,activation,[9],"0% [at 17.1 µM, percent relative to cAMP agonist control]"
same,"activity change, negative = inhibition",[4],-13.4% [at 30.8 µM]
CN1/C(=C\C=C2C(=O)NC(=S)NC2=O)C(C)(C)c2ccccc21,Potency,[11],inactive
same,Potency,[1],inactive
same,Potency,[9],100 µM (active)
same,Potency,[3],inactive
same,outcome,[4],inactive
